Measured values: article PMC12136788
Changes are numbered by the printed parent chain. Whole data set: some 5,800 sequences, median “enrichment r” near 0.54, cut for the highest 2% near 16. For the sample, the highest values were picked, then their nearest neighbours and some sequences at random.

B1: chr3:31657911:31664018:-|three_prime_utr|ENSG00000144645|control|control|control (ssRNA)
RNA: GGGAGUUCUACAGUCCGACGAUCGGGUUUUUCUUGCUGAGCCCCCAAGACUGGAUAAAUACCAGGCAGGGGAAGGGAUGGACUAGGGCAGCUCGGUUCUGACUCCAGCUUUGGACAAGGCUUCAGGACAGGUUUUCUGCCACACAACAGAGGAUUGAGCAUCA
B2: chr2:190659421:190659522:+|CDS|ENSG00000138386|unk|FALSE|unique (ssRNA)
RNA: GGGAGUUCUACAGUCCGACGAUCAGAGACUGGGUCACAAACCCUGGGCUUUUCAAUCAGCCACUGACUUCCCUUCCUGUCAGUAGCAUACCCAUCUAUAAAUUACCAGAGGGAUCACCAACAUGGCUGGGAAUAUCCUGCAGUCAACAGAGGAUUGAGCAUCA
B3: chr10:16593140:16593241:-|3pUTR|ENSG00000148484|unk|total|mutant (ssRNA)
RNA: GGGAGUUCUACAGUCCGACGAUCUUAUUUUUCUUUUCACUCUCUUUCUAAUGCUUCCCACCUUACCUUUCCGAUUCUUUUGCCCGGUGGGAGAUUGUUAUAAGGUCUUUAAACCAUUUCCAUUUGUUUCUUUAACAUUACCAACAACAGAGGAUUGAGCAUCA
B4: chr5:72207278:72207408:+|3pUTR|ENSG00000131711|msi1_unk|FALSE|overlapping (ssRNA)
RNA: GGGAGUUCUACAGUCCGACGAUCAGAGAACAAUGACCUCAUUUUAUUUUCUAUGUUAGUUAUUUAUUUCAAAAUUAACAUUUUAGUUGAUUUUUGUCUGAUAAGUCUAUGUUUUGCACUGCUAACUAUGAUGAGGGUUUAAAACAACAGAGGAUUGAGCAUCA
B5: chr7:137014887:137014989:+|CDS|ENSG00000181072|unk|FALSE|unique (ssRNA)
RNA: GGGAGUUCUACAGUCCGACGAUCGCUACUUGGCUACUGAUUAGAGAACGCAAAAUGAAUAACUCAACAAACUCCUCUAACAAUAGCCUGGCUCUUACAAGUCCUUAUAAGACAUUUGAAGUGGUGUUUAUUGUCCUGGUGGCUCAACAGAGGAUUGAGCAUCA
B6: chr1:204554719:204554820:+|3pUTR|ENSG00000198625|unk|FALSE|unique (ssRNA)
RNA: GGGAGUUCUACAGUCCGACGAUCAAGUACUUUCUUUUGACAGAAAUUUUCAUUCUGCUUGCCAUUGCUAUAUUCUCCCUUUAUAGGAGCCAUUGGAUUUCUUUCCUUUUGUGGGAAAUGUCCCAUUAGCAUUUUCAGAUCUUUCAACAGAGGAUUGAGCAUCA
B7: chr6:117694021:117694122:+|CDS|ENSG00000153989|msi1|FALSE|unique (ssRNA)
RNA: GGGAGUUCUACAGUCCGACGAUCGCUGUCUCCGGAAGAUGGAAAAGCAGAUAUUGUAAGAGCUGCUCAGGACUUUUGCCAGUUAGUAGCCCAGAAGCAAAAGAGACCCACAGAUUUGGAUGUAGAUACGUUAGCCAGUUUACUCAACAGAGGAUUGAGCAUCA
B8: chr10:17237356:17237519:+|3pUTR|ENSG00000026025|msi1_unk|total|mutant (ssRNA)
RNA: GGGAGUUCUACAGUCCGACGAUCAGACCGAUUUGGAACCGGAAUAAGCUCCCGUUCUUAACAACCGACACUCCUACAAGAUUCCGAAAAAAGUUUACAACAUAAUCCCGUUUACAGAAAAAUCUUGUGCCCGAAUACUUUUUACAACAGAGGAUUGAGCAUCA
B9: chr10:17237356:17237519:+|3pUTR|ENSG00000026025|msi1_unk|FALSE|overlapping (ssRNA)
RNA: GGGAGUUCUACAGUCCGACGAUCAGAUAGAUUUGGAAUAGGAAUAAGCUCUAGUUCUUAACAACCGACACUCCUACAAGAUUUAGAAAAAAGUUUACAACAUAAUCUAGUUUACAGAAAAAUCUUGUGCUAGAAUACUUUUUACAACAGAGGAUUGAGCAUCA
B10: chrX:120258281:120258382:+|3pUTR|ENSG00000177485|msi1|FALSE|bound_elsewhere (ssRNA)
RNA: GGGAGUUCUACAGUCCGACGAUCUGUACAAUCUUCCCUGUCAUGACUUUAAGUUCUACUUUUCAUUAACCAUGGCCUGAUAUUAGUUCUUAGAGCUUCUUGUGGCAAAAAUAAAAUGAUUUAAUUCUGAUGUUUGAGUGCGUGCAACAGAGGAUUGAGCAUCA
B11: chr6:105096826:105097152:-|3pUTR|ENSG00000112276|msi1|FALSE|unique (ssRNA)
RNA: GGGAGUUCUACAGUCCGACGAUCACUUGCAACCUAGUUUUAAAAUACAUGAGGAUUUUAUGAAAGCUUUAUACAGACAUUUAUAGGAAACUCAUUCUUUGAUUUUAGGUGCCAUUUAAAUUGAUAACACUUACUUUAUAAAAACAACAGAGGAUUGAGCAUCA
B12: chr8:41263181:41263319:-|3pUTR|ENSG00000104332|msi1|FALSE|unique (ssRNA)
RNA: GGGAGUUCUACAGUCCGACGAUCCUUAAGUGAUUUGCCUGUAAUUUUGGAUGAUUAAAAAAUGUGUAUAUAUAUUAGCUAAUUAGAAAUAUUCUACUUCUCUGUUGUCAAACUGAAAUUCAGAGCAAGUUCCUGAGUGCGUGGCAACAGAGGAUUGAGCAUCA
B13: chr12:76028832:76028933:-|3pUTR|ENSG00000139289|msi1|FALSE|unique (ssRNA)
RNA: GGGAGUUCUACAGUCCGACGAUCAAAGGAAAAGACUGGAUAAACACAGGAUUUUCAGUAAGAAAACAACCCCAGUCUUGUCUUAGAAGCCACUUGUUGAGGAGUCUGUUGGGGGAAAAAAGAGGAUAUGCUUUUAAAGGUAGACAACAGAGGAUUGAGCAUCA
B14: chr8:41263181:41263319:-|3pUTR|ENSG00000104332|msi1|total|mutant (ssRNA)
RNA: B12 RNA with U75C, A76C, U83C, A84C
B15: chr6:117694021:117694122:+|CDS|ENSG00000153989|msi1|total|mutant (ssRNA)
RNA: B7 RNA with U83C, A84C, U86C, A87C, U122C, A123C, U131C, A132C
B16: chr1:62654060:62654161:-|CDS|ENSG00000116641|unk|FALSE|unique (ssRNA)
RNA: GGGAGUUCUACAGUCCGACGAUCCUUGUUUUCUACCCAUCUCUUAUCCCAACUUUUUACAAAGGUGCCCCUUACCGAAGCAGUAGAUCCAGUGGAUUUGGAAGAUUACCUCAUUACUCAUCCUUUGGCUGUGGAUUCUGGGCCCAACAGAGGAUUGAGCAUCA
B17: chr8:86558718:86558819:+|3pUTR|ENSG00000085719|unk|total|mutant (ssRNA)
RNA: GGGAGUUCUACAGUCCGACGAUCCUGUUGUUGUUUUUGUUUACUUUCAUAUGAUGAAAAUGCUGUGUUUAAGUGUUUGUCAACCGGAAGAAUGGAAAACUGUUGGGAUGAUGUGGUUUGCAGGUUGCUGUGCCUGAUUCACAGCAACAGAGGAUUGAGCAUCA
B18: chr13:20822168:20822271:-|CDS|ENSG00000132953|unk|FALSE|unique (ssRNA)
RNA: GGGAGUUCUACAGUCCGACGAUCUCGAAAAAUCAGAGAAGAUUCAGAUAUGGCACAAGAUUCUCUGCAGUGCCUUGCCCAGUUAGCUUCUCUUCAUGGACCCAUCUUCCCAGAUGAAGGAUCACAAGUUGAUUAUCUAGCACACAACAGAGGAUUGAGCAUCA
B19: chr21:43758806:43758907:+|3pUTR|ENSG00000160209|msi1|FALSE|unique (ssRNA)
RNA: GGGAGUUCUACAGUCCGACGAUCACUUUCUUAAUCCAGUUUUUCAAACUUCUCCCUGUAGACCGUAAGGAUGAAUUCCACAAUAGGAUCCUUUUUAAAAUCGAUUUUAAAUUGUUGCCUAGUCCUGCCAAGGUUAUUAUGUGCCAACAGAGGAUUGAGCAUCA
B20: chr14:21351797:21351898:-|3pUTR|ENSG00000092201|msi1|FALSE|unique (ssRNA)
RNA: GGGAGUUCUACAGUCCGACGAUCGAGGAAGGCUCAAAGGAGUCAACAUUUAUAUCUGGAAGGGACAAGUCAUGCCUUGGGCCUAGAAUACCCUGAUGAGAAAAGAGAAGAGGAAGGGAGGCCAUAUCUACAACACAGCCUCUCCAACAGAGGAUUGAGCAUCA
B21: chr9:122240152:122240253:-|3pUTR|ENSG00000119446|msi1|total|mutant (ssRNA)
RNA: GGGAGUUCUACAGUCCGACGAUCCUUCUUGGAGUACCGAAUUCACCAUUUUAUCCGUAAGUCUUCAAAGGAUUAUGGUGGACCCGAACUUACACCGUGCAAAACCGUCUUCUAUUUUUAACCGGAACUCCGAAAAAACUCCGACAACAGAGGAUUGAGCAUCA
B22: chr9:122240152:122240253:-|3pUTR|ENSG00000119446|msi1|FALSE|unique (ssRNA)
RNA: GGGAGUUCUACAGUCCGACGAUCCUUCUUGGAGUAUAGAAUUCACCAUUUUAUCCGUAAGUCUUCAAAGGAUUAUGGUGGACUAGAACUUACAUAGUGCAAAAUAGUCUUCUAUUUUUAAUAGGAACUUAGAAAAAACUUAGACAACAGAGGAUUGAGCAUCA
B23: chr3:121431430:121432303:-|three_prime_utr|ENSG00000051341|control|control|control (ssRNA)
RNA: GGGAGUUCUACAGUCCGACGAUCUGGAAAGAACAGAGAUUACCCUUUCACCUACCUCAGCAAAACAAACUUUCAAGUCUUGAUAGACUUAGCCUAGUAAUUUUAUAGUGAGAGUUUCAAACUAUAUAUCAGUGUCUAUAGCAUCAACAGAGGAUUGAGCAUCA
B24: chr1:213241217:213241334:+|CDS|ENSG00000136643|unk|total|mutant (ssRNA)
RNA: GGGAGUUCUACAGUCCGACGAUCAGUUCUCCAAGAACAUCAGAUUCCCUCAGCCGAUCAAAAAACCGCCCCAUGGAAUUCUUCCGGACCGACAGUAAGGACCGCGCAAGUGAACUCCUGGGACUUGACUUUGGAGAAAAAUUGCAACAGAGGAUUGAGCAUCA
B25: chr1:213241217:213241334:+|CDS|ENSG00000136643|unk|FALSE|unique (ssRNA)
RNA: B24 RNA with C53U, C54A, C65U, C66A, C83U, C84A, C88U, C89A, C101U, C102A
B26: ENSG00000107863:be:win_1951|CDS|ENSG00000107863|bound_else_gene|NA|bound_elsewhere_windowed (ssRNA)
RNA: GGGAGUUCUACAGUCCGACGAUCCCAGUAAAUCACUUGCAUCAGAACAGUCUGUUGAAUCAGCAGACAUGGGUAAGGACUGACAGUGCCCCCGAUCAGCAAGUGGAGACUGGGAAAUCCCCCUCUUUAUCUGGAGCCUCUGCCCAACAGAGGAUUGAGCAUCA
B27: ENSG00000120802:stop:overlap|stop_codon|ENSG00000120802|stop_codon|NA|stop_codon (ssRNA)
RNA: GGGAGUUCUACAGUCCGACGAUCGUGGAACAUUAUUUGGAGGAGAAGUAUGCAAAGUAAUUAAAAAGCGUGGAAAUAAACACUAGUAAAAUUAAGGACAAAAAGACAUCUAUCUUAUCUUUCAGGUACUUUAUGCCAACAUUUCAACAGAGGAUUGAGCAUCA
B28: ENSG00000177426:stop:overlap|stop_codon|ENSG00000177426|stop_codon|NA|stop_codon (ssRNA)
RNA: GGGAGUUCUACAGUCCGACGAUCCUCAAAGACAGAAGGAAUAUCUUUUUAUUGUAAACUUGAUAGUGUUAAAAGCUAAUAACUAGCUAUUUAGAGAACACAGAAACACUUGACAGUCAUCUAUCAGAUAGCAUUUCCUUUAAUCAACAGAGGAUUGAGCAUCA
B29: ENSG00000070961:be:win_4551|3pUTR|ENSG00000070961|bound_else_gene|NA|bound_elsewhere_windowed (ssRNA)
RNA: GGGAGUUCUACAGUCCGACGAUCAAUGAAAGAUGCUUGAAAUGCUUUUGUUAUUUCAGGCAAAUCAAAUUAAAUCAGACUAUCAAACUACAAGAGAACCUUAGUCUUUUUUGUUUUUGUCUAAACAUGUUAGUUUAGUGAUGUCAACAGAGGAUUGAGCAUCA

The binders below were run against MSI1 full-length (mouse, UniProt Q61474 1-362) (assay: nsRBNS (natural sequence RNA bind-n-seq); RBNS binding buffer (assumed for nsRBNS): 25 mM Tris pH 7.5, 150 mM KCl, 3 mM MgCl2, 0.01% Triton X-100, 500 ug/ml BSA, 20 U/ml SUPERase-In, 4 C; UNK is unkempt and MSI1 is Musashi-1; names of the RNAs are library labels; protein concentration not given here; high values mean tight binding).
MSI1 full-length, sequence (Q61474 whole entry): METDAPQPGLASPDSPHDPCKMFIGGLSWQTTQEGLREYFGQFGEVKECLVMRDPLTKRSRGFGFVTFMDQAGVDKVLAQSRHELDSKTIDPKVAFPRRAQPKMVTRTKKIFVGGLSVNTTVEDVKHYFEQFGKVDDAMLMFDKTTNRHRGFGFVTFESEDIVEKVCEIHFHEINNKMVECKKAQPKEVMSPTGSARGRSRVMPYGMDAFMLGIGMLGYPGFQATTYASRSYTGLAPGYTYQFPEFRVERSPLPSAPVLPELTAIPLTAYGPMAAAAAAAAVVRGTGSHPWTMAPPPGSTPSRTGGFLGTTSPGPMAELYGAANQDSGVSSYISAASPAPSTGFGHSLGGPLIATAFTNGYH

Binder	binding signal [enrichment R]
B1	0.515
B2	0.584
B3	1.23
B4	1.11
B5	0.188
B6	0.583
B7	17.5
B8	0.307
B9	20.9
B10	0.662
B11	1.13
B12	21.3
B13	0.854
B14	0.429
B15	0.409
B16	0.626
B17	0.342
B18	0.341
B19	0.936
B20	0.748
B21	0.272
B22	20.5
B23	17.4
B24	0.533
B25	24.6
B26	0.425
B27	1.57
B28	0.812
B29	1.39
